Source: the supplement of paper PMC6992640
Counter-ions that a name gives are not always drawn.

Assays:
HCI01 = cells of a triple-negative basal-like breast cancer xenograft; assay: cell viability of combination (% of vehicle); higher = less cytotoxic; conditions: 1 µM; 72 h; partner dose: 10 nM
Method: (§1)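 PDX cells were treated for 72 h with each drug at 1 µM plus afatinib (10 nM; 1 µM for WHIM30). Luciferase viability is expressed as percent of vehicle.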

WHIM2 = cells of a triple-negative basal-like breast cancer xenograft; assay: as above; conditions: 1 µM; 72 h; partner dose: 10 nM
Method: as §1

SMILES: CC(C)CC(NC(=O)C(CCc1ccccc1)NC(=O)CN1CCOCC1)C(=O)NC(Cc1ccccc1)C(=O)NC(CC(C)C)C(=O)C1(C)CO1 (stereo unspecified) [Carfilzomib (PR-171)] + CN(C)C/C=C/C(=O)Nc1cc2c(Nc3ccc(F)c(Cl)c3)ncnc2cc1O[C@H]1CCOC1 [Afatinib]
- cell viability of combination (HCI01): 17.5
- cell viability of combination (WHIM2): 26.7

SMILES: CCOC(=O)c1c(CSc2ccccc2)n(C)c2cc(Br)c(O)c(CN(C)C)c12.Cl [Arbidol HCl] + CN(C)C/C=C/C(=O)Nc1cc2c(Nc3ccc(F)c(Cl)c3)ncnc2cc1O[C@H]1CCOC1 [Afatinib]
- cell viability of combination (HCI01): 55.3
- cell viability of combination (WHIM2): 45.2

SMILES: O=C1C=CC=CC1=C1NC(=C2C=CC=CC2=O)N(c2ccc(C(=O)O)cc2)N1 [Deferasirox] + CN(C)C/C=C/C(=O)Nc1cc2c(Nc3ccc(F)c(Cl)c3)ncnc2cc1O[C@H]1CCOC1 [Afatinib]
- cell viability of combination (HCI01): 43.2
- cell viability of combination (WHIM2): 42.2

SMILES: COc1nc2ccc(Br)cc2cc1[C@@H](c1ccccc1)[C@@](O)(CCN(C)C)c1cccc2ccccc12 [Bedaquiline fumarate] + CN(C)C/C=C/C(=O)Nc1cc2c(Nc3ccc(F)c(Cl)c3)ncnc2cc1O[C@H]1CCOC1 [Afatinib]
- cell viability of combination (HCI01): 52.9
- cell viability of combination (WHIM2): 49

SMILES: COc1ccc(CN2CCN(C(c3ccc(F)cc3)c3ccc(F)cc3)CC2)c(OC)c1OC.Cl.Cl [Lomerizine HCl] + CN(C)C/C=C/C(=O)Nc1cc2c(Nc3ccc(F)c(Cl)c3)ncnc2cc1O[C@H]1CCOC1 [Afatinib]
- cell viability of combination (HCI01): 57.7
- cell viability of combination (WHIM2): 50.9

SMILES: CCOC(=O)C1=C(COCCN)NC(C)=C(C(=O)OC)C1c1ccccc1Cl (stereo unspecified) [Amlodipine] + CN(C)C/C=C/C(=O)Nc1cc2c(Nc3ccc(F)c(Cl)c3)ncnc2cc1O[C@H]1CCOC1 [Afatinib]
- cell viability of combination (HCI01): 58.2
- cell viability of combination (WHIM2): 51.1

SMILES: Cl.OC(CNCC(O)C1CCc2cc(F)ccc2O1)C1CCc2cc(F)ccc2O1 (stereo unspecified) [Nebivolol] + CN(C)C/C=C/C(=O)Nc1cc2c(Nc3ccc(F)c(Cl)c3)ncnc2cc1O[C@H]1CCOC1 [Afatinib]
- cell viability of combination (HCI01): 47.1
- cell viability of combination (WHIM2): 44.7

SMILES: CCCCCCCCCCCCCCCCOP(=O)([O-])OCC[N+](C)(C)C [Miltefosine] + CN(C)C/C=C/C(=O)Nc1cc2c(Nc3ccc(F)c(Cl)c3)ncnc2cc1O[C@H]1CCOC1 [Afatinib]
- cell viability of combination (HCI01): 56.7
- cell viability of combination (WHIM2): 49.3

SMILES: CO[C@H]1C[C@@H]2CC[C@@H](C)[C@@](O)(O2)C(=O)C(=O)N2CCCC[C@H]2C(=O)O[C@H]([C@H](C)C[C@@H]2CC[C@@H](OC(=O)C(C)(CO)CO)[C@H](OC)C2)CC(=O)[C@H](C)/C=C(\C)[C@@H](O)[C@@H](OC)C(=O)[C@H](C)C[C@H](C)/C=C/C=C/C=C/1C [Temsirolimus] + CN(C)C/C=C/C(=O)Nc1cc2c(Nc3ccc(F)c(Cl)c3)ncnc2cc1O[C@H]1CCOC1 [Afatinib]
- cell viability of combination (HCI01): 45.9
- cell viability of combination (WHIM2): 44

SMILES: C[C@H]1O[C@@H](O[C@H]2[C@@H](O)C[C@H](O[C@H]3[C@@H](O)C[C@H](O[C@H]4CC[C@@]5(C)[C@H](CC[C@@H]6[C@@H]5C[C@@H](O)[C@]5(C)[C@@H](C7=CC(=O)OC7)CC[C@]65O)C4)O[C@@H]3C)O[C@@H]2C)C[C@H](O)[C@@H]1O [Digoxin] + CN(C)C/C=C/C(=O)Nc1cc2c(Nc3ccc(F)c(Cl)c3)ncnc2cc1O[C@H]1CCOC1 [Afatinib]
- cell viability of combination (HCI01): 27.8
- cell viability of combination (WHIM2): 61.3

SMILES: COc1cccc2c1C(=O)c1c(O)c3c(c(O)c1C2=O)CC(O)(C(=O)CO)CC3OC1CC(N)C(O)C(C)O1 (stereo unspecified) [Doxorubicin] + CN(C)C/C=C/C(=O)Nc1cc2c(Nc3ccc(F)c(Cl)c3)ncnc2cc1O[C@H]1CCOC1 [Afatinib]
- cell viability of combination (HCI01): 43.8
- cell viability of combination (WHIM2): 15.6

SMILES: CC(=O)C1(O)Cc2c(O)c3c(c(O)c2C(OC2CC(N)C(O)C(C)O2)C1)C(=O)c1ccccc1C3=O.Cl (stereo unspecified) [Idarubicin HCl] + CN(C)C/C=C/C(=O)Nc1cc2c(Nc3ccc(F)c(Cl)c3)ncnc2cc1O[C@H]1CCOC1 [Afatinib]
- cell viability of combination (HCI01): 131
- cell viability of combination (WHIM2): 11.7

SMILES: CS(=O)(=O)CCNCc1ccc(-c2ccc3ncnc(Nc4ccc(OCc5cccc(F)c5)c(Cl)c4)c3c2)o1.Cc1ccc(S(=O)(=O)O)cc1.Cc1ccc(S(=O)(=O)O)cc1 [Lapatinib Ditosylate] + CN(C)C/C=C/C(=O)Nc1cc2c(Nc3ccc(F)c(Cl)c3)ncnc2cc1O[C@H]1CCOC1 [Afatinib]
- cell viability of combination (HCI01): 41.6
- cell viability of combination (WHIM2): 36.7

SMILES: CC(Oc1cc(-c2cnn(C3CCNCC3)c2)cnc1N)c1c(Cl)ccc(F)c1Cl [(R)-Crizotinib] + CN(C)C/C=C/C(=O)Nc1cc2c(Nc3ccc(F)c(Cl)c3)ncnc2cc1O[C@H]1CCOC1 [Afatinib]
- cell viability of combination (HCI01): 66
- cell viability of combination (WHIM2): 44.4

SMILES: Cc1c(Cl)cccc1Nc1ccccc1C(=O)O [Tolfenamic Acid] + CN(C)C/C=C/C(=O)Nc1cc2c(Nc3ccc(F)c(Cl)c3)ncnc2cc1O[C@H]1CCOC1 [Afatinib]
- cell viability of combination (HCI01): 57.3
- cell viability of combination (WHIM2): 51

SMILES: COC(=O)c1ccc2c(c1)NC(=O)C2=C(Nc1ccc(N(C)C(=O)CN2CCN(C)CC2)cc1)c1ccccc1 [Nintedanib (BIBF 1120)] + CN(C)C/C=C/C(=O)Nc1cc2c(Nc3ccc(F)c(Cl)c3)ncnc2cc1O[C@H]1CCOC1 [Afatinib]
- cell viability of combination (HCI01): 45
- cell viability of combination (WHIM2): 22.5

SMILES: Cc1ccc(-n2[nH]c(C)c(NN=C3C=CC=C(c4cccc(C(=O)O)c4)C3=O)c2=O)cc1C [Eltrombopag] + CN(C)C/C=C/C(=O)Nc1cc2c(Nc3ccc(F)c(Cl)c3)ncnc2cc1O[C@H]1CCOC1 [Afatinib]
- cell viability of combination (HCI01): 52.9
- cell viability of combination (WHIM2): 48.5

SMILES: COC(=O)C1=C(C)NC(C)=C(C(=O)OC2CCCN(Cc3ccccc3)C2)C1c1cccc([N+](=O)[O-])c1.Cl (stereo unspecified) [Benidipine HCl] + CN(C)C/C=C/C(=O)Nc1cc2c(Nc3ccc(F)c(Cl)c3)ncnc2cc1O[C@H]1CCOC1 [Afatinib]
- cell viability of combination (HCI01): 53.4
- cell viability of combination (WHIM2): 51.4

SMILES: COC1=C(OC)C(=O)C(CCCCCCCCCCO)=C(C)C1=O [Idebenone] + CN(C)C/C=C/C(=O)Nc1cc2c(Nc3ccc(F)c(Cl)c3)ncnc2cc1O[C@H]1CCOC1 [Afatinib]
- cell viability of combination (HCI01): 58.8
- cell viability of combination (WHIM2): 50.1

SMILES: C1=C\COCc2cc(ccc2OCCN2CCCC2)Nc2nccc(n2)-c2cccc(c2)COC/1 [Pacritinib] + CN(C)C/C=C/C(=O)Nc1cc2c(Nc3ccc(F)c(Cl)c3)ncnc2cc1O[C@H]1CCOC1 [Afatinib]
- cell viability of combination (HCI01): 37.8
- cell viability of combination (WHIM2): 38.8

SMILES: CC(O)C(=O)O.CC(O)C(=O)O.CN1CCN(c2ccc3c(c2)NC(=C2C(=O)N=c4cccc(F)c4=C2N)N3)CC1 [Dovitinib Dilactic acid] + CN(C)C/C=C/C(=O)Nc1cc2c(Nc3ccc(F)c(Cl)c3)ncnc2cc1O[C@H]1CCOC1 [Afatinib]
- cell viability of combination (HCI01): 42.3
- cell viability of combination (WHIM2): 30.4

SMILES: CCCCCCCCc1ccc(CCC(N)(CO)CO)cc1.Cl [Fingolimod (FTY720)] + CN(C)C/C=C/C(=O)Nc1cc2c(Nc3ccc(F)c(Cl)c3)ncnc2cc1O[C@H]1CCOC1 [Afatinib]
- cell viability of combination (HCI01): 53.7
- cell viability of combination (WHIM2): 44.5

SMILES: CCOc1cc2ncc(C#N)c(Nc3ccc(OCc4ccccn4)c(Cl)c3)c2cc1NC(=O)C=CCN(C)C [Neratinib (HKI-272)] + CN(C)C/C=C/C(=O)Nc1cc2c(Nc3ccc(F)c(Cl)c3)ncnc2cc1O[C@H]1CCOC1 [Afatinib]
- cell viability of combination (HCI01): 60.9
- cell viability of combination (WHIM2): 25.5

SMILES: C=C1C(=CC=C2CCCC3(C)C2CCC3C(C)C=CC(C)C(C)C)CC(O)CC1O (stereo unspecified) [Doxercalciferol] + CN(C)C/C=C/C(=O)Nc1cc2c(Nc3ccc(F)c(Cl)c3)ncnc2cc1O[C@H]1CCOC1 [Afatinib]
- cell viability of combination (HCI01): 44.8
- cell viability of combination (WHIM2): 37.1

SMILES: CCN(CC)CCNC(=O)c1c(C)[nH]c(C=C2C(=O)Nc3ccc(F)cc32)c1C.O=C(O)CC(O)C(=O)O [Sunitinib malate] + CN(C)C/C=C/C(=O)Nc1cc2c(Nc3ccc(F)c(Cl)c3)ncnc2cc1O[C@H]1CCOC1 [Afatinib]
- cell viability of combination (HCI01): 42
- cell viability of combination (WHIM2): 44.2

SMILES: CC(O)C(=O)O.CCOc1ccc2nc3cc(N)ccc3c(N)c2c1.O [Ethacridine lactate monohydrate] + CN(C)C/C=C/C(=O)Nc1cc2c(Nc3ccc(F)c(Cl)c3)ncnc2cc1O[C@H]1CCOC1 [Afatinib]
- cell viability of combination (HCI01): 52.5
- cell viability of combination (WHIM2): 31.1

SMILES: Cn1cnc2c(F)c(Nc3ccc(Br)cc3F)c(C(=O)NOCCO)cc21 + CN(C)C/C=C/C(=O)Nc1cc2c(Nc3ccc(F)c(Cl)c3)ncnc2cc1O[C@H]1CCOC1 [Afatinib]
- cell viability of combination (HCI01): 40.5
- cell viability of combination (WHIM2): 34.8

SMILES: CN(C)c1ccc(O)c2c1CC1CC3C(N(C)C)C(=O)C(C(N)=O)=C(O)C3(O)C(=O)C1=C2O.Cl (stereo unspecified) [Minocycline HCl] + CN(C)C/C=C/C(=O)Nc1cc2c(Nc3ccc(F)c(Cl)c3)ncnc2cc1O[C@H]1CCOC1 [Afatinib]
- cell viability of combination (HCI01): 66.6
- cell viability of combination (WHIM2): 49.9
